# Reference: PubChem BioAssay (EPA / NIEHS)
# Records with an inconclusive call do not appear. Activity calls are given as the source filed them. Rule for the calls, unless noted: active = hit-call score of the fitted dose curve at least 0.9, where 1 is the maximum; inactive = score below 0.9.
# What was measured:
# [1] = ATG_NFI_CIS: Attagene CIS-FACTORIAL HepG2 Assay for human Nuclear Factor I (NFI) (AID 2282989); conditions: HepG2 cis-regulatory reporter, NFI response element transcription; actives raise or lower the signal
# Outline: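 Multiplexed cis-reporter system in human HepG2 cells reports native TF activity as reporter mRNA induction 24 h post-dose. Fragments labelled with 6-FAM, HpaI-digested and resolved by capillary electrophoresis; activity fitted both directions versus DMSO.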
# [2] = biological target: Myc proto-oncogene protein (Homo sapiens) (UniProt P01106); test: ATG_Myc_CIS: Attagene CIS-FACTORIAL HepG2 Assay for human Myelocytomatosis (Myc) Proto-Oncogene Transcription Factor (AID 2282990); conditions: HepG2, Attagene cis-reporter transcription factor activity; actives raise or lower the signal
# Myc proto-oncogene protein (Homo sapiens), sequence (P01106 whole entry, looked up): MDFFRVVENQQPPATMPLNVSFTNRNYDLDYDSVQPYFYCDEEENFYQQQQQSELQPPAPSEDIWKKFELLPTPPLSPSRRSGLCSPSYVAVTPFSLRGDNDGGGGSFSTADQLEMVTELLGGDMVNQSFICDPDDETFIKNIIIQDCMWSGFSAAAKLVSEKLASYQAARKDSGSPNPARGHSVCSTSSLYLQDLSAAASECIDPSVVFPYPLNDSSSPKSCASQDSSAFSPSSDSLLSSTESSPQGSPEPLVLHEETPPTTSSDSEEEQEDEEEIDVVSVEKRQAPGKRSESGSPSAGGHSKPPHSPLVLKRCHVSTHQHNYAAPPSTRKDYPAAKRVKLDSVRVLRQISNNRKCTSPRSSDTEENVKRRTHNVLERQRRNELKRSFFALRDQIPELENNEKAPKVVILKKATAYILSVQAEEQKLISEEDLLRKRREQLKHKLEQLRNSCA
# Outline: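 DMSO-normalised, bidirectionally fitted reporter mRNA signal. HepG2 cells transfected with cis reporter constructs, treated 24 h; transcripts detected by RT-PCR, 6-FAM primer extension and CE.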
# [3] = ATG_NF_kB_CIS: Attagene CIS-FACTORIAL HepG2 Assay for human Nuclear Factor Kappa B (NF-kB) (AID 2282991); conditions: HepG2 Attagene cis-factorial NF-kB reporter mRNA; actives raise or lower the signal
# Outline: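 Multiplexed cis-reporter assay in transiently transfected HepG2. 24 h treatment; RNA isolated, RT-PCR, labelled fragments resolved by CE. DMSO baseline.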
# [4] = ATG_NRF2_ARE_CIS: Attagene CIS-FACTORIAL HepG2 Assay for human Nuclear Factor Erythroid 2 Related Factor 2 (NFR2) response to Antioxidant Response Elements (ARE) (AID 2282992); conditions: HepG2 Attagene ARE/NRF2 reporter, transcription factor activity; actives raise or lower the signal;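 for AC50: reporter mRNA level measured by RT-PCR and capillary electrophoresis fluorescence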
# Outline: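 Endogenous transcription factor activity in human liver HepG2 cells is tracked via a cis-element-driven reporter within a multiplexed set. mRNA induction is read by RT-PCR and capillary electrophoresis after 24 h, with DMSO as baseline.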
# [5] = ATG_Oct_MLP_CIS: Attagene CIS-FACTORIAL HepG2 Assay for human Octamer-Binding Transcription Factor (Oct) (AID 2282993); conditions: HepG2 Attagene cis-factorial Oct reporter, mRNA; actives raise or lower the signal
# Outline: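 After 24 h compound exposure, transfected HepG2 cells were lysed for total RNA; reporter-specific cDNA was PCR-amplified, fluorescently labelled and sized by capillary electrophoresis. Bidirectional curve fitting used DMSO as baseline.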
# [6] = biological target: Cellular tumor antigen p53 (Homo sapiens) (UniProt P04637); test: ATG_p53_CIS: Attagene CIS-FACTORIAL HepG2 Assay for human p53 Transcription Factor (AID 2282994); conditions: HepG2 p53 cis-element reporter, Attagene mRNA; actives raise or lower the signal
# Cellular tumor antigen p53 (Homo sapiens), sequence (P04637 whole entry, looked up, the tested form may be a part): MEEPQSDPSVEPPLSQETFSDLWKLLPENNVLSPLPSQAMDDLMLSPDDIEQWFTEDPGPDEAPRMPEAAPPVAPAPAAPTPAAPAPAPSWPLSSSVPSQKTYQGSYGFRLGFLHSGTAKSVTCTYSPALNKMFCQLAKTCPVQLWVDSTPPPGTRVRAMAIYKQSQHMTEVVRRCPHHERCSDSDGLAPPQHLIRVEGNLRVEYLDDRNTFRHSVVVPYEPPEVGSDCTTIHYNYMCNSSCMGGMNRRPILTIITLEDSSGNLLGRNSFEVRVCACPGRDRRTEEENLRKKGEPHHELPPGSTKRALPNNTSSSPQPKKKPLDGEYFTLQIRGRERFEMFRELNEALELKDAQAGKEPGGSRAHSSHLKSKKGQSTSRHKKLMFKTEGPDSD
# Outline: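 Steps: transfect HepG2 with multiplexed cis reporter constructs; dose chemicals 24 h; extract RNA, reverse-transcribe, PCR-amplify reporter sequences; FAM-label, HpaI-digest, resolve fragments by CE. Activity fitted both directions relative to DMSO.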
# [7] = biological target: human Peroxisome Proliferator-activated Receptor alpha (PPARa), PPARA (gene 5465) (UniProt Q07869); test: ATG_PPARa_TRANS: Attagene TRANS-FACTORIAL HepG2 Assay for human Peroxisome Proliferator-activated Receptor alpha (PPARa) (AID 2283001; active = hit-call score of the fitted dose curve at least 0.9, where 1 is the maximum;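 for AC50: potency for gain of reporter signal over DMSO so agonist or activator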)
# human Peroxisome Proliferator-activated Receptor alpha (PPARa), PPARA (gene 5465), sequence (Q07869 whole entry, looked up, the tested form may be a part): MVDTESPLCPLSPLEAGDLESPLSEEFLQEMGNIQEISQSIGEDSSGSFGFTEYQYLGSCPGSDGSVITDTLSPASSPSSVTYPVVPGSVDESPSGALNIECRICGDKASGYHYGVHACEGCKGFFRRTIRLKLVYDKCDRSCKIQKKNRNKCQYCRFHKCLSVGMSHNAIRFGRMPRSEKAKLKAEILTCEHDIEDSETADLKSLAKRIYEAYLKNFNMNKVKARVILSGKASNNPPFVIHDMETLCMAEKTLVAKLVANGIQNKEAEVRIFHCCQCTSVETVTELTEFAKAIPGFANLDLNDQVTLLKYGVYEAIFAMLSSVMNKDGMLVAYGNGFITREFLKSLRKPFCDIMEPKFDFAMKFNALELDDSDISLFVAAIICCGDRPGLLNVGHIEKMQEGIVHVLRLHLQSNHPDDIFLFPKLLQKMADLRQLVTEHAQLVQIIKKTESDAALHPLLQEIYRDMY
# Outline: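 Exposure: 24 h, transiently transfected HepG2 cells. Endpoint: GAL4-UAS reporter mRNA, RT-PCR with capillary electrophoresis fluorescence. Baseline: DMSO; increases fitted.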
SMILES,outcome [1],outcome [2],outcome [3],outcome [4],outcome [5],outcome [6],outcome [7],AC50 [4],AC50 [7],AC50 [3],AC50 [5],AC50 [6],AC50 [1]
NC(=O)N=NC(N)=O,inactive,inactive,inactive,inactive,inactive,inactive,inactive,,,,,,
O=C(O)c1ccccc1Nc1cccc(C(F)(F)F)c1,inactive,inactive,inactive,,inactive,inactive,,27.3 µM (active),13.9 µM (active),,,,
FC(F)=C(F)OC(F)(F)C(F)(F)C(F)(F)F,inactive,inactive,inactive,inactive,inactive,inactive,inactive,,,,,,
C=CC(=O)OCCOC1C2CCC1C1CC=CC12 (stereo not drawn),inactive,inactive,inactive,inactive,inactive,inactive,inactive,,,,,,
CCOc1ccc(N)c([N+](=O)[O-])c1,inactive,inactive,inactive,inactive,inactive,inactive,inactive,,,,,,
O=P(O)(O)Oc1ccccc1,inactive,inactive,inactive,inactive,inactive,inactive,inactive,,,,,,
CC(C)=CCCC(C)C=O (stereo not drawn),inactive,inactive,inactive,inactive,inactive,inactive,inactive,,,,,,
CC(C)C1=CC2=CC[C@@H]3[C@](C)(CCC[C@@]3(C)C(=O)O)[C@H]2CC1,inactive,inactive,,,inactive,inactive,inactive,19.8 µM (active),,157 µM (active),,,
COC(=O)/C=C\C(=O)O,inactive,inactive,inactive,,inactive,inactive,inactive,43.3 µM (active),,,,,
CCCCOCCOC(=O)COc1nc(Cl)c(Cl)cc1Cl,inactive,inactive,inactive,inactive,inactive,inactive,inactive,,,,,,
CC(=O)c1ccc2c(c1)CCCC2,inactive,inactive,inactive,inactive,inactive,inactive,inactive,,,,,,
Clc1nc2ccccc2s1,inactive,inactive,inactive,inactive,inactive,inactive,inactive,,,,,,
CC=CCO,inactive,inactive,inactive,inactive,inactive,inactive,inactive,,,,,,
COCC(C)N (stereo not drawn),inactive,inactive,inactive,inactive,inactive,inactive,inactive,,,,,,
C=CC(C)(CCC=C(C)C)OC(=O)C(C)C (stereo not drawn),inactive,inactive,inactive,,inactive,inactive,inactive,100 µM (active),,,,,
CN(C)c1ccc(N=Nc2ccccc2C(=O)O)cc1,inactive,inactive,inactive,,,,,4.76 µM (active),23.2 µM (active),,23.3 µM (active),66.4 µM (active),
CC(C)c1ccc2c(c1)CC[C@H]1[C@](C)(CN)CCC[C@]21C,inactive,inactive,,inactive,,inactive,,,6.09 µM (active),5.84 µM (active),5.89 µM (active),,
CN(C)c1ccc(C(=N)c2ccc(N(C)C)cc2)cc1,,inactive,inactive,inactive,,,inactive,,,,0.143 µM (active),29.4 µM (active),0.162 µM (active)
CCCOC(=O)CCCCC(=O)OCCC,inactive,inactive,inactive,inactive,inactive,inactive,inactive,,,,,,
CCOC(=O)[C@H](C)O,inactive,inactive,inactive,,inactive,inactive,inactive,26.7 µM (active),,,,,
Cc1cnc(NC(=O)C2=C(O)c3ccccc3S(=O)(=O)N2C)s1,inactive,inactive,inactive,inactive,inactive,inactive,inactive,,,,,,
CCCCCCCCCCCCCCCCCC#N,inactive,inactive,inactive,inactive,inactive,inactive,inactive,,,,,,
NC(=O)C1CO1 (stereo not drawn),inactive,inactive,inactive,inactive,inactive,inactive,inactive,,,,,,
CC(=O)c1ccc[nH]1,inactive,inactive,inactive,inactive,inactive,inactive,inactive,,,,,,
NC(=O)c1ccccc1O,inactive,inactive,inactive,inactive,inactive,inactive,inactive,,,,,,
CC(C)(C)C(=O)C=Cc1ccc(Cl)cc1,,inactive,inactive,inactive,,,,,24.7 µM (active),,26.3 µM (active),59 µM (active),48.8 µM (active)
O=C1CC2CC1C1CCCC21 (stereo not drawn),inactive,inactive,inactive,,inactive,inactive,inactive,72.4 µM (active),,,,,
O=C(O)c1cc(Cl)cc([N+](=O)[O-])c1Cl,inactive,inactive,inactive,inactive,inactive,inactive,inactive,,,,,,
Cc1cccc(N(C)C(=S)Oc2ccc3ccccc3c2)c1,inactive,inactive,inactive,,inactive,inactive,inactive,19.8 µM (active),,,,,
